Pf apPOL block: Pf-apPOL inhibitors, biochemical, fluorescence | Recombinant Pf-apPOL, molecular beacon fluorescence, 1.5 h | inhibition, % at 10 µM | 210,000 compounds, 0.25% hits | AID 1794808, 2022
mHTT CaM bind: mutant huntingtin-calmodulin interaction inhibitors – biochemical, AlphaScreen, primary screen; AlphaScreen His-mHTT/GST-CaM binding, luminescence; inhibition, % at 15 µM; P42858; 190,000 compounds, 3.6% hits
Of the large screens only hits and unclear results are named; the others gave an inactive call. Many of the other results were omitted from the sample, so hits are more common in it than they were. Cut-off read from the data, not from the text of the source: active = inhibition above about 50%; inactive = the rest.

O=c1c(C=NCCCO)c(CSc2ccc(Cl)cc2)[nH]n1-c1nc2ccccc2s1	mHTT CaM bind 56
O=C1N=C(N2CCOCC2)S/C1=C/C1=Cc2ccccc2OC1	mHTT CaM bind 52
O=C1c2cccnc2C(=O)N1c1ccc(N2C(=O)c3cccnc3C2=O)c(Cl)c1	mHTT CaM bind 63.0
COc1ccc(C=C2Oc3c(ccc4c3CN(Cc3ccco3)CO4)C2=O)c(OC)c1	mHTT CaM bind 68
Cc1cccc(-n2nc(C)c3sc(N4CCCN(C(=O)C5CCCCC5)CC4)nc32)c1	mHTT CaM bind 68
COc1cccc(-c2cn3ccn(-c4cccc(F)c4)c(=O)c3n2)c1	none
Cc1cccc(C)c1NC(=O)C1CCCN(C(=O)c2ccccc2F)C1 (stereo not given)	none
COc1ccc(CCC(=O)Nc2ccc3ncnc(N4CCCCC4)c3c2)cc1	none
CCOC(=O)CCc1c(C)n[nH]c1C	none
COC(=O)c1ccc(C=C2Oc3cc(OC(=O)C4CC4)ccc3C2=O)cc1	none
Cc1cccc(-c2noc(-c3ccc(Br)o3)n2)c1	none
CCCCn1c(-c2ccc(S(=O)(=O)N3CCOCC3)cc2)csc1=Nc1ccccc1	none
COc1ccccc1N1CCN(C(=O)c2ccccc2F)CC1	none
Cc1ccc(Cn2cc(CCC(=O)NCc3ccccn3)c3ccccc32)cc1	mHTT CaM bind 78
O=S(=O)(NC1CCN(Cc2ccccc2)CC1)c1ccc2nc(-c3ccccc3)[nH]c2c1	mHTT CaM bind 87.0
Cc1ccc(-n2cc(-c3ccccc3)c3c(NCC4CCCO4)ncnc32)cc1 (stereo not given)	mHTT CaM bind 56.0
O=C(Nc1ccccc1F)N1CC2CCCN2c2ccccc21 (stereo not given)	none
CCC(=O)NC(c1ccc(C)cc1)c1ccc2cccnc2c1O (stereo not given)	mHTT CaM bind 100.0
CC(C)c1ccc(CN2CC(C(=O)Nc3nc4ccccc4s3)CC2=O)cc1 (stereo not given)	mHTT CaM bind 100.0
COc1ccc(C2/C=C\CN[C@@H](Cc3ccccc3)C(=O)N2Cc2ccc(F)cc2)cc1 (stereo not given in full)	mHTT CaM bind 64
COc1ccc(C(=O)Nc2ccc(-n3nncc3-c3ccc(OC)cc3)cc2)cc1	none
COc1ccc(CNC(=O)c2ccc3c(c2)N(C)C(=O)C2CCCCN32)c(OC)c1 (stereo not given)	none
Cc1cccc(OCC(=O)Nc2ccc(-c3nc4ncccc4o3)cc2)c1C	mHTT CaM bind 75
Cc1cc(Oc2ccc(NC(=O)CC(C)C)cn2)ccc1F	none
Cn1c(=O)[nH]c(=O)c2c1nc(SCC(O)CO)n2CC(N)=O (stereo not given)	Pf apPOL block 65
Cc1ccc(NC(=O)CSc2nc3nc(C)cc(C)n3n2)cc1	none
COc1ccc(NC(=O)CN(c2ccc(C)cc2C)S(C)(=O)=O)cc1OC	none
Cc1c(NC(=O)c2ccc([N+](=O)[O-])cc2)cccc1-c1nc2ccccc2s1	none
O=S(=O)(NCC(O)c1ccc(C(F)(F)F)cc1)c1ccc2c(c1)CCCC2 (stereo not given)	mHTT CaM bind 100
O=C1c2ccccc2C(=O)c2c1ccc1c(=O)n(Cc3ccccc3)[nH]c21	none
O=C(c1ccc(Br)cc1)N1CCC(n2c(-c3ccco3)nc3cccnc32)C1 (stereo not given)	mHTT CaM bind 83.5
O=C1C(=O)N(CCN2CCOCC2)C(c2ccccc2F)C1=C(O)c1ccc(Cl)cc1 (stereo not given)	none
O=[N+]([O-])c1ccc(-c2csc(Nc3cc(C(F)(F)F)cc(C(F)(F)F)c3)n2)cc1	none (no result: mHTT CaM bind)
O=C(Nc1ccc(Cl)cc1)N1CCc2nc(-c3ccc(Cl)cc3)ncc2C1	none
Nc1cc(C2CCN(C(=O)c3cncc(Br)c3)CC2)no1	none
Cc1ccccc1CC(=O)Nc1cc(-c2ccsc2)no1	none
O=C(NNC(=O)C(F)(F)Sc1ccccc1)c1ccsc1	Pf apPOL block 54 (no result: mHTT CaM bind)
COc1ccc(-c2cc(C(=O)NCCC3CCN(C(=O)c4ccc(C)cc4)CC3)no2)cc1	none
CCc1ccccc1NC(=O)N1CC2CCCN2c2ccccc21 (stereo not given)	mHTT CaM bind 79
CCOc1ccccc1CNC(=O)c1cc2c(s1)CCN(C(C)=O)C2	none
Cc1ncsc1CN1CCCC(OCc2nc(C3CC3)no2)C1 (stereo not given)	none
O=C(Nc1cc(-c2cccnc2)no1)c1ccc(F)c(F)c1	none
O=c1[nH]c(/C=C/c2cccnc2)nc2ccccc12	mHTT CaM bind 100
Fc1ccccc1Nc1ncc2c(n1)CCN(Cc1ccc3c(c1)OCCO3)C2	none
Cc1cccc(N2CCN(C/C=C/c3ccccc3[N+](=O)[O-])CC2)c1C	mHTT CaM bind 66
Cc1cc2c(cc1C)-c1c(ssc1=Nc1ccc(S(N)(=O)=O)cc1)C(C)(C)N2	none (no result: Pf apPOL block)
C=CCn1c(=O)c(C(=O)Nc2ncccc2C)c(O)c2ccccc21	mHTT CaM bind 98.0
CC(=O)c1ccc(NC(=O)CCCn2nc([N+](=O)[O-])c(Br)c2C)cc1	none
Cc1cc2c(N3CCCC(C(=O)N4CCN(C5CCCCC5)CC4)C3)nccc2s1 (stereo not given)	none
COc1ccc(N2CCn3c2nn(CC(=O)NCc2ccco2)c(=O)c3=O)cc1	none
CN(C)c1ccc(CN2CCc3nc(Nc4ccc5c(c4)OCO5)ncc3C2)cc1	none
N#C/C(=C\c1ccc(-c2ccccc2F)o1)c1nn(CCO)c(N)c1C#N	none
O=[N+]([O-])c1ccccc1S(=O)(=O)Nc1ccc(S(=O)(=O)Nc2ccc(Cl)cc2)cc1	none
Cc1ccc2nc(-c3ccc(NC(=O)C4=Cc5cc(Cl)ccc5OC4)cc3)sc2c1	none (no result: mHTT CaM bind)
CC1CCC2(CC1)CC[C@@H]2NCc1ccc(Cl)cc1 (stereo not given in full)	none
Cn1cc(-c2nc(C(=O)NCc3ccccc3)cs2)c2cccnc21	none
CCOc1ccc(C(=O)N2CCN(c3ccc(Cl)cc3)CC2)cc1	none
CCNC(=O)N(C)CC(=O)N1N=C(c2ccccc2Cl)CC1c1ccccc1F (stereo not given)	none
COc1cc(C=C2Oc3c(ccc(OCC(=O)OC(C)C)c3C)C2=O)cc(OC)c1OC	none
COc1cc(C2Nc3ccc(Cl)cc3C(c3ccccc3)O2)cc(OC)c1OC (stereo not given)	none
Cc1cccc(Cn2c3c(c(C)c2C(=O)NCc2ccccn2)CCCC3)c1	mHTT CaM bind 86
Cc1ccc(C2CCCN2C(=O)Cc2ccc(Cl)cc2)cc1 (stereo not given)	mHTT CaM bind 57.8
CC(=O)c1cc(C#N)c(SC/C=C/c2ccccc2)nc1C	mHTT CaM bind 97.0
O=c1cc(-c2ccc([N+](=O)[O-])cc2)nc2c(-c3ccc(Cl)cc3)c[nH]n12	mHTT CaM bind 54
COc1ccc(C2C3=C(CCCC3=O)NC3=C2C(=O)c2ccccc23)cc1 (stereo not given)	mHTT CaM bind 61
CCN(CC)c1ccc(NC(=O)Cc2ccccc2)cc1	none
Nc1nc(NC(=O)c2ccc(Cl)cc2)nn1-c1ccccc1	none
